This is part of a sample that, as a whole, favours compounds with a hit. Of some 83,000 tested, about 20% had one in any assay.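 Cell lines were cultured in 96-well plates, exposed to a single compound concentration, and assessed for percent growth 48 hours later.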 The source made the active and inactive calls. Rule for the calls: active = growth percent below 10; inactive = the rest.
How the values were obtained:
Experiment in all cases: NCI-60 one-dose screen, 48 h (100 = growth as untreated, 0 = no growth, -100 = all killed)
Settings in all cases: 10 µM unless noted
NCI-H23 lung = tested on: NCI-H23 lung
NCI-H226 lung = tested on: NCI-H226 lung
NCI-H322M lung = tested on: NCI-H322M lung
HOP-62 NSCLC = tested on: HOP-62 NSCLC
NCI-H460 lung = tested on: NCI-H460 lung
HOP-92 NSCLC = tested on: HOP-92 NSCLC
NCI-H522 lung = tested on: NCI-H522 lung
A549/ATCC NSCLC = tested on: A549/ATCC NSCLC
786-0 renal = tested on: 786-0 renal
COLO 205 colon = tested on: COLO 205 colon

Measured: growth

CN(C)c1ccc(/C=C(\C#N)c2nc3ccccc3n2C)cc1
inactive: NCI-H23 lung 58.9% | NCI-H226 lung 77.8% | NCI-H322M lung 46.5% | HOP-62 NSCLC 89.7% | NCI-H460 lung 13.8% | HOP-92 NSCLC 86.4% | A549/ATCC NSCLC 31% | 786-0 renal 47.4% | COLO 205 colon 19.4%
active: NCI-H522 lung 3.96%

COc1ccc(-c2nnc(SCC(=O)Nc3ccc(C(=O)/C=C/c4ccc(Cl)cc4)cc3)n2-c2ccccc2)cc1
inactive: NCI-H23 lung 91.1% | NCI-H226 lung 103% | NCI-H322M lung 118% | HOP-62 NSCLC 100% | NCI-H460 lung 106% | HOP-92 NSCLC 105% | NCI-H522 lung 84% | A549/ATCC NSCLC 88.5% | 786-0 renal 97.4% | COLO 205 colon 107%

Cc1ccc(Nc2nc(NCCO)c3ccccc3n2)cc1C
inactive: NCI-H23 lung 15.8% | NCI-H322M lung 55.5% | HOP-62 NSCLC 20.3% | HOP-92 NSCLC 89.7% | A549/ATCC NSCLC 13.6% | 786-0 renal 29%
active: NCI-H226 lung 1.03% | NCI-H460 lung -2.08% | NCI-H522 lung -21% | COLO 205 colon -65.7%

O=c1[nH]cnc2nc[nH]c12
inactive: NCI-H23 lung 113% | NCI-H226 lung 98.9% | NCI-H322M lung 94.9% | HOP-62 NSCLC 106% | NCI-H460 lung 103% | HOP-92 NSCLC 104% | NCI-H522 lung 99.2% | A549/ATCC NSCLC 105% | 786-0 renal 114% | COLO 205 colon 112%

Cc1cc(Cl)c2ccc(N(C)C)cc2n1
active: NCI-H522 lung -10.1%
inactive: NCI-H23 lung 100% | NCI-H226 lung 97.6% | NCI-H322M lung 110% | HOP-62 NSCLC 95.5% | NCI-H460 lung 106% | HOP-92 NSCLC 102% | A549/ATCC NSCLC 94.9% | 786-0 renal 99% | COLO 205 colon 102%

CCSc1ccc([C@@H]2[C@@H](O)C(=O)N2c2cc(OC)c(OC)c(OC)c2)cc1
active: NCI-H460 lung 5.97% | NCI-H522 lung 6.56% | COLO 205 colon -48.8%
inactive: NCI-H23 lung 34% | NCI-H226 lung 50.7% | NCI-H322M lung 39.4% | HOP-62 NSCLC 22.6% | HOP-92 NSCLC 101% | A549/ATCC NSCLC 20.8% | 786-0 renal 14%

CC(C)NC(=O)OCC#CCOC(=O)NC(C)C
inactive: NCI-H23 lung 99.6% | NCI-H226 lung 106% | NCI-H322M lung 86.8% | HOP-62 NSCLC 104% | NCI-H460 lung 108% | HOP-92 NSCLC 105% | NCI-H522 lung 89.1% | A549/ATCC NSCLC 96.7% | 786-0 renal 102% | COLO 205 colon 106%

O=C(CS)OCC(COC(=O)CS)(COC(=O)CS)COC(=O)CS
inactive: NCI-H23 lung 85% | NCI-H226 lung 98.1% | NCI-H322M lung 58.3% | HOP-62 NSCLC 105% | NCI-H460 lung 75.2% | HOP-92 NSCLC 108% | NCI-H522 lung 76.4% | A549/ATCC NSCLC 93.9% | 786-0 renal 103% | COLO 205 colon 105%

CCCCn1c(C)nc2ccc(Nc3nc(Cl)nc4nc[nH]c34)cc21
active: HOP-92 NSCLC -11.2%
inactive: NCI-H23 lung 75.3% | NCI-H226 lung 62.4% | NCI-H322M lung 82.5% | HOP-62 NSCLC 66.1% | NCI-H460 lung 70.9% | NCI-H522 lung 73.2% | A549/ATCC NSCLC 81.4% | 786-0 renal 55.4% | COLO 205 colon 86.8%

COc1ccc(NC(=O)/C=C/c2ccc(NC(=O)N3CCCC3)cc2)cn1
inactive: NCI-H23 lung 105% | NCI-H226 lung 96.6% | NCI-H322M lung 106% | HOP-62 NSCLC 104% | NCI-H460 lung 105% | HOP-92 NSCLC 103% | NCI-H522 lung 95.9% | A549/ATCC NSCLC 100% | 786-0 renal 109% | COLO 205 colon 112%

CCOc1cccc(/C=N/NC(=O)Cc2ccc(Nc3ccnc(C(F)(F)F)c3)cc2)c1O
active: NCI-H226 lung -1.59% | HOP-62 NSCLC 7.88% | NCI-H460 lung 0.302% | COLO 205 colon 4.75%
inactive: NCI-H23 lung 39% | NCI-H322M lung 36.8% | HOP-92 NSCLC 46.7% | NCI-H522 lung 13.4% | A549/ATCC NSCLC 47.3% | 786-0 renal 29%

CCCN(CCC)CC(O)COc1ccccc1C(=O)Nc1ccccc1 (stereo not given)
inactive: NCI-H23 lung 90.9% | NCI-H226 lung 78.9% | NCI-H322M lung 119% | HOP-62 NSCLC 66.5% | NCI-H460 lung 97.6% | HOP-92 NSCLC 84.2% | NCI-H522 lung 55.8% | A549/ATCC NSCLC 40.4% | 786-0 renal 88% | COLO 205 colon 46.1%

O=C1Nc2ccccc2/C1=C/c1c[nH]c2ccccc12
inactive: NCI-H23 lung 78.9% | NCI-H226 lung 83.4% | NCI-H322M lung 70.1% | HOP-62 NSCLC 66% | NCI-H460 lung 88.7% | HOP-92 NSCLC 65.2% | NCI-H522 lung 88.7% | A549/ATCC NSCLC 77.3% | 786-0 renal 105% | COLO 205 colon 115%

O=C(CI)NCCNc1cccc2c(S(=O)(=O)O)cccc12
inactive: NCI-H23 lung 95.1% | NCI-H226 lung 103% | NCI-H322M lung 98% | HOP-62 NSCLC 107% | NCI-H460 lung 105% | HOP-92 NSCLC 102% | NCI-H522 lung 107% | A549/ATCC NSCLC 110% | 786-0 renal 101% | COLO 205 colon 105%

NC(=S)N/N=C(/c1cccs1)C1CC1
inactive: NCI-H23 lung 101% | NCI-H226 lung 90.5% | NCI-H322M lung 93% | HOP-62 NSCLC 91.8% | NCI-H460 lung 106% | HOP-92 NSCLC 107% | NCI-H522 lung 87.4% | A549/ATCC NSCLC 63.6% | 786-0 renal 105% | COLO 205 colon 105%

Clc1ccc(Nc2ncnc3c2sc2ncccc23)cc1
active: NCI-H23 lung 3.68%
inactive: NCI-H226 lung 31.5% | NCI-H322M lung 45.9% | HOP-62 NSCLC 15.7% | NCI-H460 lung 10.3% | HOP-92 NSCLC 50.4% | NCI-H522 lung 31.5% | A549/ATCC NSCLC 27.9% | 786-0 renal 13.6% | COLO 205 colon 30.2%

Clc1cc(Br)ccc1-c1ccc(CNCC2CCNCC2)o1
inactive: NCI-H23 lung 69.6% | NCI-H226 lung 48.4% | NCI-H322M lung 60.2% | HOP-62 NSCLC 41% | HOP-92 NSCLC 56.3% | NCI-H522 lung 55.3% | A549/ATCC NSCLC 17% | 786-0 renal 42.3% | COLO 205 colon 27.9%
active: NCI-H460 lung 9.35%

COc1ccc(/C(=C\c2cc(OC)c(OC)c(OC)c2)C(=O)Nc2nc3ccc(Cl)cc3s2)cc1
inactive: NCI-H23 lung 94.4% | NCI-H226 lung 83.2% | NCI-H322M lung 82.5% | HOP-62 NSCLC 94.9% | NCI-H460 lung 117% | HOP-92 NSCLC 86.8% | NCI-H522 lung 74.9% | A549/ATCC NSCLC 81% | 786-0 renal 91.3% | COLO 205 colon 108%

CN(C)CCOc1nc2c3ccncc3cc(-c3cccc(Cl)c3)c2c2cnccc12
inactive: NCI-H23 lung 29.7% | NCI-H226 lung 35% | NCI-H322M lung 44.1% | HOP-62 NSCLC 43.5% | NCI-H460 lung 10.5% | HOP-92 NSCLC 56.2% | NCI-H522 lung 31.9% | A549/ATCC NSCLC 16.4% | 786-0 renal 33.4% | COLO 205 colon 13.8%

COc1ccc([C@@H]2[C@@H](Oc3ccccc3)C(=O)N2c2cc(OC)c(OC)c(OC)c2)cc1F
inactive: NCI-H23 lung 16.5% | NCI-H226 lung 41.5% | NCI-H322M lung 33.4% | HOP-62 NSCLC 14% | HOP-92 NSCLC 42% | A549/ATCC NSCLC 13.4%
active: NCI-H460 lung 7.22% | NCI-H522 lung -26.1% | 786-0 renal 5.88% | COLO 205 colon -41.2%

COc1ccc(/C(=C\c2ccc3c(c2)OCO3)C(=O)Nc2nc3ccccc3s2)cc1
inactive: NCI-H23 lung 106% | NCI-H226 lung 97.6% | NCI-H322M lung 94.4% | HOP-62 NSCLC 95.5% | NCI-H460 lung 110% | HOP-92 NSCLC 104% | NCI-H522 lung 81.5% | A549/ATCC NSCLC 93.9% | 786-0 renal 97.2% | COLO 205 colon 110%

Nc1nc(N)c2cc(CNc3ccc(Cl)c(Cl)c3)ccc2n1
inactive: NCI-H23 lung 42.8% | NCI-H226 lung 45.2% | NCI-H322M lung 29.5% | HOP-62 NSCLC 43.1% | NCI-H522 lung 13.4% | A549/ATCC NSCLC 17.7%
active: NCI-H460 lung -48.8% | HOP-92 NSCLC -5.15% | 786-0 renal 9.65% | COLO 205 colon -79.7%

CCc1ccc(Nc2cc(C)c3ccc(O)cc3n2)cc1
active: COLO 205 colon -81.3%
inactive: NCI-H23 lung 90.4% | NCI-H226 lung 76.7% | NCI-H322M lung 82.9% | HOP-62 NSCLC 88% | NCI-H460 lung 64.3% | HOP-92 NSCLC 74.4% | NCI-H522 lung 92.2% | A549/ATCC NSCLC 85% | 786-0 renal 68.1%

O=C(NCCNC(=O)c1cc(S(=O)(=O)NCCc2ccccc2)c(O)c(O)c1O)c1cc(S(=O)(=O)NCCc2ccccc2)c(O)c(O)c1O
inactive: NCI-H23 lung 38.9% | NCI-H226 lung 49.5% | NCI-H322M lung 39.5% | HOP-62 NSCLC 34.6% | NCI-H460 lung 32.1% | HOP-92 NSCLC 73.9% | NCI-H522 lung 41.6% | A549/ATCC NSCLC 45.8% | 786-0 renal 53.4% | COLO 205 colon 104%

Fc1ccc(-c2nnc(N3CCOCC3)c3ccccc23)cc1
inactive: NCI-H23 lung 111% | NCI-H226 lung 97.2% | NCI-H322M lung 94.2% | HOP-62 NSCLC 97.1% | NCI-H460 lung 103% | HOP-92 NSCLC 103% | NCI-H522 lung 101% | A549/ATCC NSCLC 102% | 786-0 renal 105% | COLO 205 colon 89.6%

N#Cc1nc(-c2cccc(Br)c2)cc(-c2ccc(Nc3nc(N4CCCCC4)nc(N4CCCCC4)n3)cc2)c1N
inactive: NCI-H23 lung 13% | NCI-H322M lung 63.1% | HOP-62 NSCLC 18.5% | A549/ATCC NSCLC 21.9%
active: NCI-H226 lung -73.7% | NCI-H460 lung -21.8% | HOP-92 NSCLC -69.4% | NCI-H522 lung -64.6% | 786-0 renal 6.82% | COLO 205 colon -57.7%
